According to PubChem BioAssay AID588342 (National Center for Advancing Translational Sciences (NCATS), 2011):
“And” between values parts separate entries of the source, which are not always exact repeats. Equal entries are not always repeated. The whole screen tested about 360,000 compounds, of which about 25,000 (6.9%) were called active. Another 9% or so got no clear call; they are omitted. This is one part of a sample in which actives are shown more often than they occur. A number with no mark means an inactive call. Calls follow the shape of the dose curve; as a rule, active = well fitted inhibition curve with a large enough effect; inconclusive = small, poorly fitted or top-dose-only effect; inactive = flat fitted curve, though single readings scatter.

molecular target: Luciferin 4-monooxygenase (Photinus pyralis) (UniProt P08659); experiment: qHTS profiling assay for firefly luciferase inhibitor/activator using purifed enzyme and Km concentrations of substrates (counterscreen for miR-21 project); settings: purified FLuc, luminescence inhibition; series mostly up to 57.5 µM; activity change, negative = inhibition: at the top concentration; also: nearly all actives have a fitted effect of over 55% in size;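 as to activity change, negative = inhibition: plate controls were vehicle for no effect and reference inhibitor for full effect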
Sequence (P08659 whole entry, looked up): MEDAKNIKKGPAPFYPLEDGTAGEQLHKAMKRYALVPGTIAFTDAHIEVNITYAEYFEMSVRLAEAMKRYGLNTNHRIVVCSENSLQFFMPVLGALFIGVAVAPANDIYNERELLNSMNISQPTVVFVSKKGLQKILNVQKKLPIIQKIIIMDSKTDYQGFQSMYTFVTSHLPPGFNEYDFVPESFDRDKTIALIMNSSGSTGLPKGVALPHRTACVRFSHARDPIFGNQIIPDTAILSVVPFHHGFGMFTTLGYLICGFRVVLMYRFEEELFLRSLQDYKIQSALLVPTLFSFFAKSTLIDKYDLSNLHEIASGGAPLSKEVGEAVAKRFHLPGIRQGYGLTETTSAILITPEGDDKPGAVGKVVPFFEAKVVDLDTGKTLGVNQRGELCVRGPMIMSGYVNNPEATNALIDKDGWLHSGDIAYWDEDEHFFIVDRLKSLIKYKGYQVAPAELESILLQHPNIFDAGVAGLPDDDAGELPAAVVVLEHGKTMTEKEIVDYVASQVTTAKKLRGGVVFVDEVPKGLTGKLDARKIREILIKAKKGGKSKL
How it was run: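 Purified P. pyralis luciferase (10nM final) with 10uM D-luciferin and 10uM ATP (Km levels) in 50mM Tris acetate pH 7.5, 10mM Mg acetate, 0.01% Tween-20, 0.05% BSA; qHTS 6-point titration, ~60 µM downward; luminescence read.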
Potency is read from the fitted curve at half-maximal effect.

Question: With CC(=O)c1ccc(OCCCC(=O)Nc2ccc(C)c(S(=O)(=O)N3CCOCC3)c2)cc1 as the molecule, how does the “activity change, negative = inhibition” value read?
Answer: -0.819%

Question: With CN1c2ccc(Cl)cc2-c2nc(SCC(=O)Nc3cc(F)ccc3F)ncc2S1(=O)=O as the molecule, how does the “activity change, negative = inhibition” value read?
Answer: -11.9%

Question: Cc1ccccc1NC(=O)CSc1nc2ccc(Nc3nc(N4CCOCC4)nc(N4CCOCC4)n3)cc2s1 was tested. Which “activity change, negative = inhibition” value did it give?
Answer: 0.0802%

Question: With Cc1ccc(S(=O)(=O)NCCC(=O)Nc2cccc(S(N)(=O)=O)c2)cc1C as the molecule, how does the “activity change, negative = inhibition” value read?
Answer: -0.0392%

Question: How did the “activity change, negative = inhibition” value turn out when Cn1c(=O)n(Cc2ccco2)c(=N)c2c3c(sc21)CCCC3 was run?
Answer: -1.02%

Question: With Cc1cccc(OCC(=O)NCCCNC(=O)c2ccccn2)c1 as the molecule, how does the “activity change, negative = inhibition” value read?
Answer: -1.63%

Question: With CCC(C)c1ccc2oc(-c3ccc(NC(=O)c4cc5ccccc5o4)cc3)nc2c1 (centres undefined) as the molecule, how does the “activity change, negative = inhibition” value read?
Answer: -2.07%

Question: COc1cccc(C(=O)N(Cc2cccc(Cl)c2)Cc2ccco2)c1 was tested. Which “activity change, negative = inhibition” value did it give?
Answer: -3.28%

Question: For O=C1C(C=NCC2CCCO2)=C(O)c2ccccc21 (centres undefined), which Potency is on record?
Answer: 19 µM (active)

Question: How did the “activity change, negative = inhibition” value turn out when Cc1cc(C)cc(OCC(=O)NNC(=O)c2cc3ccccc3oc2=O)c1 was run?
Answer: -3.62%

Question: For COc1ccc(-n2ncc3c(SCC(=O)NNC(C)=O)ncnc32)cc1, which Potency is on record?
Answer: 16.9 µM (active)

Question: How did the “activity change, negative = inhibition” value turn out when CCN(CCCNC(=O)c1cc2c(=O)n(CC)c3ccccc3c2s1)Cc1ccccc1 was run?
Answer: 6.98%

Question: How did the “activity change, negative = inhibition” value turn out when O=C(O[C@@H]1[C@H](Cc2ccccc2)NS(=O)(=O)[C@H]2C[C@@H]3C=C[C@]12O3)c1ccccc1Br was run?
Answer: -0.0997%

Question: For Clc1ccc(CSc2nnc(/C=C/c3ccccc3)o2)c(Cl)c1, which “activity change, negative = inhibition” value is on record?
Answer: 7.83%

Question: For COc1cccc(CC(=O)Nc2ccc(-c3csc(C)n3)cc2)c1, which Potency is on record?
Answer: 16.9 µM (active)

Question: O=C(Nc1ccccc1)OCc1cn(-c2ccc(Cl)cc2)nn1 was tested. Which “activity change, negative = inhibition” value did it give?
Answer: -1.55%

Question: Which Potency does the source give for c1ccc(CN=C2Nc3ccccc3CS2)nc1 here?
Answer: 12 µM (active)

Question: How did the “activity change, negative = inhibition” value turn out when Cc1cc(C)n(CC(=O)Nc2ccc([N+](=O)[O-])cc2)n1 was run?
Answer: 0.707%

Question: Which “activity change, negative = inhibition” value does the source give for CN(CC(=O)Nc1cccc(C(F)(F)F)c1)S(=O)(=O)c1cccs1 here?
Answer: -12%

Question: How did the “activity change, negative = inhibition” value turn out when COc1ccc(CNC(=O)CN(Cc2ccccc2Cl)C(=O)c2csnn2)cc1 was run?
Answer: 0.712%

Question: CCn1cc(C(=O)NCc2ccc(OC)cc2OC)c(=O)c2ccc(C)nc21 was tested. Which “activity change, negative = inhibition” value did it give?
Answer: 0.405%

Question: How did the Potency turn out when COc1cccc(NC(=O)Nc2nnc(N3CCCCC3C)s2)c1 (centres undefined) was run?
Answer: 13.5 µM (active)

Question: CCNS(=O)(=O)c1cc(-c2nnc(Nc3cccc(C(F)(F)F)c3)c3ccccc23)ccc1C was tested. Which “activity change, negative = inhibition” value did it give?
Answer: 3.64%

Question: How did the “activity change, negative = inhibition” value turn out when NC(=O)CC[C@@H]1NC(=O)[C@@H]2CCCN2C(=O)c2cc([N+](=O)[O-])cc(F)c2NCCC[C@@H](C(N)=O)NC1=O was run?
Answer: -0.328%

Question: Which Potency does the source give for Cc1cccc(CSc2ccc(-c3cccs3)nn2)c1 here?
Answer: 12 µM (active) and 8.49 µM (active)

Question: Cc1csc(NC(=O)CSc2nnc(-c3cccnc3)o2)n1 was tested. Which “activity change, negative = inhibition” value did it give?
Answer: 0.524%

Question: O=C1OC(C(=O)Nc2cccc(Br)c2)Cc2ccccc21 (centres undefined) was tested. Which “activity change, negative = inhibition” value did it give?
Answer: -0.169%

Question: With c1ccc2sc(NN=C3CCCC3)nc2c1 as the molecule, how does the Potency read?
Answer: 2.69 µM (active)

Question: How did the “activity change, negative = inhibition” value turn out when COc1cccc2c1cc1c(=O)n(CC(=O)N3CCN(c4cccc(Cl)c4)CC3)nc(C)n12 was run?
Answer: 2.9%

Question: S=C(NCCc1ccccc1)NCc1ccccc1Cl was tested. Which “activity change, negative = inhibition” value did it give?
Answer: -5.36%

Question: How did the “activity change, negative = inhibition” value turn out when Cc1ccc(S(=O)(=O)NC(=O)COc2ccccc2C)cc1 was run?
Answer: -1.45%

Question: Cc1cccc(Cn2c(=O)n(CCC(=O)NCCc3ccc(Cl)cc3)c(=O)c3sccc32)c1 was tested. Which “activity change, negative = inhibition” value did it give?
Answer: -3.53%

Question: Which “activity change, negative = inhibition” value does the source give for CCc1cccc(NC(=O)CN(c2ccc(C)c(C)c2)S(=O)(=O)c2ccsc2C(=O)OC)c1 here?
Answer: -0.926%

Question: Which “activity change, negative = inhibition” value does the source give for CC(=O)c1c(C)[nH]c(C(=O)OCC(=O)Nc2c(C)cccc2C)c1C here?
Answer: -0.669%

Question: For CCOC(=O)c1ccc(NC(=O)CNC(=O)c2ccco2)cc1, which “activity change, negative = inhibition” value is on record?
Answer: 0.021%

Question: How did the “activity change, negative = inhibition” value turn out when COc1ccc(C(=O)NC2CCN(C(=S)NCCc3ccccc3)CC2)cc1 was run?
Answer: 0.548%

Question: Which “activity change, negative = inhibition” value does the source give for CCc1ccc(NC(=O)c2cc(S(=O)(=O)NC3CCCCCC3)ccc2F)cc1 here?
Answer: -8.51%

Question: Which Potency does the source give for COc1cccc(Nc2nnc(SCC(=O)N3CC(C)OC(C)C3)s2)c1 (centres undefined) here?
Answer: 21.3 µM (active)

Question: How did the “activity change, negative = inhibition” value turn out when CC(=O)Nc1ccc(NC(=O)CCN2C(=O)C3CC=CCC3C2=O)cc1 (centres undefined) was run?
Answer: 4.45%

Question: COc1ccc(C(=O)Nc2ccccc2C(=O)N/N=C/c2ccccc2OC)cc1 was tested. Which Potency did it give?
Answer: 0.0757 µM (active)

Question: For COc1ccc(OCCCn2c(C)nc3cc(C)c(C)cc32)cc1, which “activity change, negative = inhibition” value is on record?
Answer: -1.58%

Question: How did the “activity change, negative = inhibition” value turn out when CCC(=O)OCCNc1nc(-c2ccccc2)nc2ccccc12 was run?
Answer: -4.01%

Question: For Cc1ccc2nc(SCC(=O)NC3CCCC3)[nH]c2c1, which “activity change, negative = inhibition” value is on record?
Answer: 5.01%

Question: COc1ccccc1N1CCN(c2ncnc3onc(-c4cccc(Cl)c4)c23)CC1 was tested. Which “activity change, negative = inhibition” value did it give?
Answer: -4.9%

Question: Which “activity change, negative = inhibition” value does the source give for Cc1ccc(S(=O)(=O)N(C)C)cc1NC(=O)c1ccc(-n2cncn2)c([N+](=O)[O-])c1 here?
Answer: -3.04%

Question: For CCN(CC)c1ccc(NC(=O)CN2CCN(CC(=O)Nc3ccc(Cl)cc3)CC2)cc1, which “activity change, negative = inhibition” value is on record?
Answer: -6.9%

Question: N#Cc1nc(-c2cccc3ccccc23)oc1N was tested. Which “activity change, negative = inhibition” value did it give?
Answer: -11.7%

Question: Cc1nnsc1C(=O)N/N=C/c1cccc(C(F)(F)F)c1 was tested. Which “activity change, negative = inhibition” value did it give?
Answer: -2.3%

Question: With O=C(CSc1nccn1Cc1ccc(Cl)cc1)NCc1ccccc1 as the molecule, how does the “activity change, negative = inhibition” value read?
Answer: -9.76%

Question: For O=C(O)/C=C/C(=O)NNc1ccc([N+](=O)[O-])cc1, which “activity change, negative = inhibition” value is on record?
Answer: -2.77%

Question: For Fc1ccc(CSc2nc(NCc3ccccc3)c3ccccc3n2)cc1, which “activity change, negative = inhibition” value is on record?
Answer: 4.76%

Question: Which “activity change, negative = inhibition” value does the source give for CCN1CCN(c2nc(Nc3cccc(F)c3)nc(N)c2[N+](=O)[O-])CC1 here?
Answer: -1.68%

Question: With Cc1cc(=O)oc2cc(OCC(=O)Nc3nnc(C4CC4)s3)ccc12 as the molecule, how does the Potency read?
Answer: inactive

Question: For CC(C)C(=O)Nc1cccc(C(=O)Nc2ccc3c(c2)OCO3)c1, which Potency is on record?
Answer: 8.49 µM (active)

Question: O=C(Oc1ccc(-c2nc(-c3ccccn3)no2)cc1)c1ccccc1 was tested. Which Potency did it give?
Answer: 0.301 µM (active)

Question: Which Potency does the source give for CSCCC(NC(=O)c1ccc(Cl)cc1Cl)C(=O)NNC(=O)c1csc(N2CCOCC2)n1 (centres undefined) here?
Answer: 23.9 µM (active)

Question: Which “activity change, negative = inhibition” value does the source give for CC(C)(C)NC(=O)NC(=O)COC(=O)CCC1CCCCC1 here?
Answer: 2.91%

Question: How did the “activity change, negative = inhibition” value turn out when CCS(=O)(=O)Nc1cccc(-c2cc(-c3ccccc3)c3cc(C)ccc3n2)c1 was run?
Answer: -1.35%

Question: Which “activity change, negative = inhibition” value does the source give for CCCc1nc2ccccc2c(=O)n1NC(=O)c1c(O)c2ccccc2[nH]c1=O here?
Answer: -1.3%

Question: With CC1(C(=O)OCC(=O)Nc2ncc(Cl)cc2Cl)CC1(Cl)Cl (centres undefined) as the molecule, how does the “activity change, negative = inhibition” value read?
Answer: -4.62%

Question: How did the “activity change, negative = inhibition” value turn out when CN(C(=O)CSc1nnc(NC(=O)Nc2ccccc2)s1)c1ccccc1 was run?
Answer: -6.6%

Question: O=C(NCc1cccs1)C1CCN(S(=O)(=O)c2ccc(Cl)cc2)CC1 was tested. Which “activity change, negative = inhibition” value did it give?
Answer: 1.13%

Question: How did the “activity change, negative = inhibition” value turn out when CN1/C(=C\C=C2\N=C(c3ccc(F)cc3)OC2=O)C(C)(C)c2ccccc21 was run?
Answer: -15.8%

Question: How did the “activity change, negative = inhibition” value turn out when O=C(CSc1oc(-c2ccc(F)cc2)nc1S(=O)(=O)c1ccc(Br)cc1)NC1CCCCC1 was run?
Answer: -1.9%
